This passage reports growth results from PubChem BioAssay (NCI).

This is part of a sample that, as a whole, favours compounds with a hit. Of some 83,000 tested, about 20% had one in any assay.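 A percent growth of 40 corresponds to 60% growth inhibition; 0 means no net growth; -100 means all cells died. Active threshold: below 10.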 Values without a mark were called inactive. Activity calls are given as the source filed them.

What all share (assay): NCI-60 one-dose screen, 48 h (100 = growth as untreated, 0 = no growth, -100 = all killed)
What all share (details): 10 µM unless noted

Assay [1] concerns SK-MEL-2 melanoma.
In assay [2] the test system is EKVX NSCLC.
The test system of assay [3] is SN12C renal.
The subject of assay [4] is UO-31 renal.
In assay [5] the test system is TK-10 renal.
For assay [6], the system named is ACHN renal.
Assay [7] concerns CAKI-1 renal.
Assay [8] has as its system A498 renal.
Assay [9] concerns CCRF-CEM leukemia.
Assay [10] relates to MOLT-4 leukemia.

In the case of `O=[N+]([O-])c1ccc(N=Nc2c(NNc3ccc([N+](=O)[O-])cn3)cc(S(=O)(=O)O)c3ccccc23)nc1`, the growth was 108% in assay [1]; 91.1% in assay [2]; 81.5% in assay [3]; 52.1% in assay [4]; 88.4% in assay [5]; 57.4% in assay [6]. Moreover, the growth in [7] was 64.1%; in assay [8], 77.2%; in assay [9], 65.1%; in [10], 70.9%.

Turning to `Clc1cc2nc(-c3ccccc3)c(-c3ccccc3)nc2cc1Cl`, the growth was 87.9% in [1]; 82.6% in assay [2]; 90.4% in assay [3]; 55.7% in [4]; 123% in assay [5]; 93.7% in assay [6]. In addition, the growth in [7] is 89.4%; in assay [8], 82%; in assay [9], 88.2%.

Regarding `Oc1ccc(-c2nnc3c4[nH]ccc4ncn23)cc1`, the growth is 113% in [1]; 93.6% in assay [2]; 95.2% in [3]; 76.3% in [4]; 92.3% in assay [5]; 87.9% in assay [6]. The growth in [7] is 84.7%; in [8], 74.4%; in [9], 108%; in assay [10], 93.3%.

Consider `Fc1ccc(-c2nc(-c3ccc(-c4nc5ccc(F)cc5[nH]4)cc3)no2)cc1`, for which the growth in [1] is 102%; in assay [2] it was 85.1%; in assay [3] it was 84.3%; in assay [4], 84.4%; in [5] it was 119%; in assay [6], 71%. Moreover, the growth is 81.3% in assay [7], 79.6% in assay [8], 74.9% in assay [9] and 94.8% in assay [10].

`O=C(NCCN1CCCCC1)n1cc(-c2ccncc2)c(-c2ccc(Cl)c(O)c2)n1`: the growth in assay [1] is 60.8%; in assay [2], 114%; in assay [3], 81.6%; in assay [4], 55.4%; in assay [5], 79.4%; in [6], 57.4%. The growth in [7] was 109%; in [8], 114%; in [9] it was 87%; in [10], 88.2%.

Regarding `Cc1csc(N/N=C/c2ccncc2)n1`, the growth in assay [1] was 97.7%; in assay [2], 90.1%; in assay [3], 97.8%; in assay [4], 95%; in assay [5], 91%; in [6], 103%. The growth in assay [7] was 99.5%; in assay [8] it was 85.2%.

As for `Cc1[nH]c2ccccc2c1C1=CC(=O)C=CC1=O`, the growth in [1] was 93.7%; in assay [2] it was 107%; in assay [3], 90.8%; in assay [4] it was 59.5%; in assay [5], 92.2%; in assay [6], 58.7%. Further, the growth in assay [7] was 96.8%; in assay [8], 121%; in [9], 28.4%.

In the case of `CCOC(=O)c1ccc2c(c1)[n+](=O)c(C(=O)c1ccc3ccccc3c1)c(C(F)(F)F)n2[O-]`, the growth in assay [1] was -83.5% (active); in assay [2], -56.8% (active); in [3], -99.2% (active); in [4] it was -96% (active); in [5] it was -89.7% (active); in [6] it was -100% (active). Besides, the values for the growth in assay [7] and in [8] were -93.8% (active) and -62.4% (active), respectively.

Consider `CC1CCN(CCCCCOc2ccc3oc4ccc(Cl)cc4c(=O)c3c2)CC1`, for which the growth in assay [1] was 88.1%; in assay [2], 75.1%; in assay [3], 70.9%; in assay [4], 63.1%; in assay [5], 75.7%; in assay [6] it was 93.8%. For the same compound, the growth in assay [7] was 80.3%; in assay [8], 78.7%; in assay [9], 40.4%; in assay [10] it was 26.6%.

For `CCCCCCCCCCCC1=NC(C)(C)CN1C(C)C`, the growth in [1] is 60.9%; in assay [2], 57.5%; in assay [3], 61%; in assay [4], 38%; in assay [5], 81.6%; in assay [6] it was 61.6%. Moreover, the figures for the growth in assay [7], in assay [8] and in assay [9] were 46.6%, 76.7% and 29.3%, respectively.

Consider `CCN1C(=O)N(CC)C2C1NN=c1s/c(=C\c3ccco3)c(=O)n12` (stereo unspecified), for which the growth in [1] was 30%; in [2] it was 36.3%; in assay [3], 47.5%; in assay [4], 60%; in assay [5], 57.6%; in assay [6], 54.9%. For the same compound, the growth in assay [7] is 46%; in assay [8], 21.5%; in assay [9], 10%; in assay [10], 31.7%.

As to `CCN(CC)c1ccc(/C=C2/NC(=O)NC2=O)cc1`, the growth in assay [1] is 8.13% (active); in assay [2] it was 1.53% (active); in assay [3], 55.9%; in assay [4], 53.5%; in assay [5], 49.5%; in assay [6], 71.4%. In addition, the growth in assay [7] was 39%; in assay [8], 23.8%.

In the case of `CCCCCCCCCCCCCCCCCC(=O)OCCCCCCCCCCCCC`, the growth in assay [1] was 112%; in [2], 106%; in [3], 111%; in [4] it was 95%; in [5], 122%; in [6], 104%. In addition, the growth is 103% in assay [7], 105% in [8], 73% in [9] and 113% in assay [10].
